The structures appear in SMILES notation. For some of these results: Potency and affinity values are given separately.

Holding throughout (parameters): scale not given: direction of the effect not stated beside the values
The target of assay [1] is Protein translocase subunit SecA (Escherichia coli (strain K12)) (UniProt P10408). Kind of assay: Assay to Identify E. coli SecA ATPase Inhibitors. The assay is classed as functional. Conditions: 30 µM.
Assay [2] deals with T1, Ubiquitin-activating enzyme e1, putative (Leishmania donovani (strain BPK282A1)) (UniProt E9BSI1).
T1 sequence (whole entry): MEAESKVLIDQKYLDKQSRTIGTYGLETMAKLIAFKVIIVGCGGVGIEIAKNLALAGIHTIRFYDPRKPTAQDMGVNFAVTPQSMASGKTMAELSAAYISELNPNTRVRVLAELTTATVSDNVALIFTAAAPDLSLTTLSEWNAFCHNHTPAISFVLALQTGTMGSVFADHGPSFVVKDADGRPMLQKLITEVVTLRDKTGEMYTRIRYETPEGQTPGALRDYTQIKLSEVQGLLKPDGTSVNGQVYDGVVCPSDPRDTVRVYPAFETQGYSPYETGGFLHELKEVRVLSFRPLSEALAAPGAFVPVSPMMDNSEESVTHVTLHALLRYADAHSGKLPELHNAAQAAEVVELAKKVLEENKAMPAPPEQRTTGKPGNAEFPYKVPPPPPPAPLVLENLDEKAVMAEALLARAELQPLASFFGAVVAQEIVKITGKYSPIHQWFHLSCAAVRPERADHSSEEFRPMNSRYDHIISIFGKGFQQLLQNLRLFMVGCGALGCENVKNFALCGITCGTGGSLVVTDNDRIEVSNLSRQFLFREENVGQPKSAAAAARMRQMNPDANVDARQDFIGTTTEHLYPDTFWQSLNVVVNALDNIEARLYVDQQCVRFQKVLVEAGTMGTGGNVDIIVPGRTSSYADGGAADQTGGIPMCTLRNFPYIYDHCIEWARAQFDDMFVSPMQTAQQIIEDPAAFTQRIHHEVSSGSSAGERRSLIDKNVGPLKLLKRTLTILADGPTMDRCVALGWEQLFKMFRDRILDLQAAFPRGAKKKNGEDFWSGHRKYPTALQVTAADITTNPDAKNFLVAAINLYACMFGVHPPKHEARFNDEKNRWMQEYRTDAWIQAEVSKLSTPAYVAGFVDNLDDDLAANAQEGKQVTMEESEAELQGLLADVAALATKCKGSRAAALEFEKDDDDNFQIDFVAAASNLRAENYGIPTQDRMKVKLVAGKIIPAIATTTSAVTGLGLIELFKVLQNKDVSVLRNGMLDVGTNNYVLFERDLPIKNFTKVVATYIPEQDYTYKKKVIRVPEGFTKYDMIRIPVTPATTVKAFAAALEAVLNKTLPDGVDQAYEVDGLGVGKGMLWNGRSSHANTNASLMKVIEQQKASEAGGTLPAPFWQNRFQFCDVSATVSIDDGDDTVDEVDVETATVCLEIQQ
Kind of assay: Leishmania donovani Ubiquitin Activating Enzyme (LdE1). It counts as functional. To be noted: 30 µM.

Assay [3] concerns the target AMP-activated protein kinase, AMPK (Homo sapiens) (UniProt P54646+O43741+P54619+Q9UGJ0+Q9Y478+Q13131+Q9UGI9). In words: AMP-dependent Kinase enzyme assay. An in vitro enzyme assay that detects ADP turnover that is directly proportional to AMPK activity. This uses naive AMPK that is activated during the assay with MK-8722. It counts as functional. To be noted: 30 µM.

In assay [4] the target is Sialic acid-binding Ig-like lectin 9 (Homo sapiens) (UniProt Q9Y336). In words: Hs-Siglec9 ALPHAscreen SOP 20170721. To be noted: 10 µM. For orientation: Alpha assays give light when donor and acceptor beads are brought close together.
Sialic acid-binding Ig-like lectin 9 (Homo sapiens), sequence (Q9Y336 whole entry): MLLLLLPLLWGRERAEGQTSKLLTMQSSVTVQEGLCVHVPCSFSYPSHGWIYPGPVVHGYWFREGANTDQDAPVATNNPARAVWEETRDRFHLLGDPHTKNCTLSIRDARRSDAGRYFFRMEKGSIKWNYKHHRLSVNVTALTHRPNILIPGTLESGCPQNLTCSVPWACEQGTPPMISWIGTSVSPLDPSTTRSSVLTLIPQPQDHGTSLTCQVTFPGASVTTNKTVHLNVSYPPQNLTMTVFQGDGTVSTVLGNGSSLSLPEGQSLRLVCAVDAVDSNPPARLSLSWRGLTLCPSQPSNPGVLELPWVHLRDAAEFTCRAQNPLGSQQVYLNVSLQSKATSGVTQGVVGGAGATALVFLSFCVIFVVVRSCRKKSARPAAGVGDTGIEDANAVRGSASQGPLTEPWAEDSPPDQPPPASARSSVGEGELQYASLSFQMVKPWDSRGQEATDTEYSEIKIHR
In a further assay the test system is Trypanosoma cruzi. Kind of assay: Trypanosoma cruzi phosphomannomutase and mannose-1-phosphate guanylyltransferase assay. The assay is classed as functional. To be noted: 10 µM.
Assay [5] deals with T2, Arginase-2, mitochondrial (Homo sapiens) (UniProt P78540).
T2 sequence (whole entry): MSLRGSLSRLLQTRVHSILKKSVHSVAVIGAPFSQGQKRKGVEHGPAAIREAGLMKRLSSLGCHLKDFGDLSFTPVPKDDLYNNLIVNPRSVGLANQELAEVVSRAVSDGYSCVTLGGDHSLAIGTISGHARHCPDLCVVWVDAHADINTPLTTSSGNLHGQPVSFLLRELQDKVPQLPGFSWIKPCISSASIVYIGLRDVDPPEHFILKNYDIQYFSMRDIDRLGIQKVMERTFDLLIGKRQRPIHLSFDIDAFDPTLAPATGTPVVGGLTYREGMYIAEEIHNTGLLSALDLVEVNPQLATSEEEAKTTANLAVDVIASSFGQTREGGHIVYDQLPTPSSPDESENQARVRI
Kind of assay: in vitro enzyme assay to detect the production of urea directly proportional to the activity of Arginase II. Also: in the data most compounds retested in dose-response had high values. Conditions: 33.3 µM. It counts as functional.

Assay [6] concerns the target T3, Proteasome subunit beta (Trypanosoma cruzi) (UniProt O96673).
T3 sequence (whole entry): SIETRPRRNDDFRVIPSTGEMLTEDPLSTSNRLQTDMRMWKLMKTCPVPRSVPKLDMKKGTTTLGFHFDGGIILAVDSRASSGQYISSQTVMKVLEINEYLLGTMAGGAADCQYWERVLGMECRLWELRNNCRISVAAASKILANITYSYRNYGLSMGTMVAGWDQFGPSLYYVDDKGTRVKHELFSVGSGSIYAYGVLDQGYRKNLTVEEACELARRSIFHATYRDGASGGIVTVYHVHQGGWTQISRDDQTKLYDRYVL
Kind of assay: Trypanosoma cruzi proteasome chymotrypsin-like activity (TcProtChymo) assay. Also: in the data most compounds retested in dose-response had high values. It counts as functional. Conditions: 9.37 µM.

A further assay is filed under the species Homo sapiens. In words: To identify inhibition of the IFN signalling (Jak-Stat) pathway via expression of an eGFP reporter gene under the control of an IFN-stimulated response element (ISRE) containing MxA promoter. It counts as functional. To be noted: 30 µM. For orientation: Reporter assays use an easily measured gene product as a stand-in for the process of interest.

Assay [7] has as its target T4, Tyrosyl-tRNA synthetase, putative (Trypanosoma cruzi (strain CL Brener)) (UniProt Q4DSP6).
T4 sequence (whole entry): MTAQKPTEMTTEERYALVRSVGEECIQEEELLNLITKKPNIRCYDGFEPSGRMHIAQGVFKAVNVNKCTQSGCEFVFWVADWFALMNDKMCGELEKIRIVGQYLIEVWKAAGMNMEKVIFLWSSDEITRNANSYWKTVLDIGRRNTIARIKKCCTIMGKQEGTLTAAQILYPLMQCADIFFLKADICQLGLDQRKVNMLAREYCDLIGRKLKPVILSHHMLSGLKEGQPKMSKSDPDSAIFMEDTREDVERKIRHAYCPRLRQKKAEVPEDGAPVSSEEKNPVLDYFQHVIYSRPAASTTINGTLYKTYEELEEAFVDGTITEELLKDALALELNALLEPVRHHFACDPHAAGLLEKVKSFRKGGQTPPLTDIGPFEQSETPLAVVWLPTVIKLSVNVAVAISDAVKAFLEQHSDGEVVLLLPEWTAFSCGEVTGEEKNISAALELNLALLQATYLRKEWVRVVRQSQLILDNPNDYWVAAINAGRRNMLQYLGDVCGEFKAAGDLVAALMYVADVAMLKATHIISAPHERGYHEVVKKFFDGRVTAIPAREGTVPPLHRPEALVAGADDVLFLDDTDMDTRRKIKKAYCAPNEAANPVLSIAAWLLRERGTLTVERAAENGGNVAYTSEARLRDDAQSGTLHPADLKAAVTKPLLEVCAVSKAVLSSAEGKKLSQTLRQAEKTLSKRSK
Kind of assay: Trypanosoma cruzi tyrosyl tRNA synthetase (TcYRS) _High Tyrosine SOP. Also: in the data most compounds retested in dose-response had high values. The assay is classed as functional. Conditions: 30 µM.

The target of assay [8] is T4, Tyrosyl-tRNA synthetase, putative (Trypanosoma cruzi (strain CL Brener)). Kind of assay: Trypanosoma cruzi tyrosyl tRNA synthetase (TcYRS) SOP. It counts as functional. To be noted: 30 µM.
The target of assay [9] is Chromo domain-containing protein 1 (Saccharomyces cerevisiae (strain ATCC 204508 / S288c) (Baker's yeast)) (UniProt P32657). Kind of assay: ScCHD-1 Enzyme Inhibition Assay. Also: in the data most compounds retested in dose-response had high values. The assay is classed as functional. Conditions: 30 µM.
Chromo domain-containing protein 1 (Saccharomyces cerevisiae (strain ATCC 204508 / S288c) (Baker's yeast)), sequence (P32657 whole entry, the tested form may be a part): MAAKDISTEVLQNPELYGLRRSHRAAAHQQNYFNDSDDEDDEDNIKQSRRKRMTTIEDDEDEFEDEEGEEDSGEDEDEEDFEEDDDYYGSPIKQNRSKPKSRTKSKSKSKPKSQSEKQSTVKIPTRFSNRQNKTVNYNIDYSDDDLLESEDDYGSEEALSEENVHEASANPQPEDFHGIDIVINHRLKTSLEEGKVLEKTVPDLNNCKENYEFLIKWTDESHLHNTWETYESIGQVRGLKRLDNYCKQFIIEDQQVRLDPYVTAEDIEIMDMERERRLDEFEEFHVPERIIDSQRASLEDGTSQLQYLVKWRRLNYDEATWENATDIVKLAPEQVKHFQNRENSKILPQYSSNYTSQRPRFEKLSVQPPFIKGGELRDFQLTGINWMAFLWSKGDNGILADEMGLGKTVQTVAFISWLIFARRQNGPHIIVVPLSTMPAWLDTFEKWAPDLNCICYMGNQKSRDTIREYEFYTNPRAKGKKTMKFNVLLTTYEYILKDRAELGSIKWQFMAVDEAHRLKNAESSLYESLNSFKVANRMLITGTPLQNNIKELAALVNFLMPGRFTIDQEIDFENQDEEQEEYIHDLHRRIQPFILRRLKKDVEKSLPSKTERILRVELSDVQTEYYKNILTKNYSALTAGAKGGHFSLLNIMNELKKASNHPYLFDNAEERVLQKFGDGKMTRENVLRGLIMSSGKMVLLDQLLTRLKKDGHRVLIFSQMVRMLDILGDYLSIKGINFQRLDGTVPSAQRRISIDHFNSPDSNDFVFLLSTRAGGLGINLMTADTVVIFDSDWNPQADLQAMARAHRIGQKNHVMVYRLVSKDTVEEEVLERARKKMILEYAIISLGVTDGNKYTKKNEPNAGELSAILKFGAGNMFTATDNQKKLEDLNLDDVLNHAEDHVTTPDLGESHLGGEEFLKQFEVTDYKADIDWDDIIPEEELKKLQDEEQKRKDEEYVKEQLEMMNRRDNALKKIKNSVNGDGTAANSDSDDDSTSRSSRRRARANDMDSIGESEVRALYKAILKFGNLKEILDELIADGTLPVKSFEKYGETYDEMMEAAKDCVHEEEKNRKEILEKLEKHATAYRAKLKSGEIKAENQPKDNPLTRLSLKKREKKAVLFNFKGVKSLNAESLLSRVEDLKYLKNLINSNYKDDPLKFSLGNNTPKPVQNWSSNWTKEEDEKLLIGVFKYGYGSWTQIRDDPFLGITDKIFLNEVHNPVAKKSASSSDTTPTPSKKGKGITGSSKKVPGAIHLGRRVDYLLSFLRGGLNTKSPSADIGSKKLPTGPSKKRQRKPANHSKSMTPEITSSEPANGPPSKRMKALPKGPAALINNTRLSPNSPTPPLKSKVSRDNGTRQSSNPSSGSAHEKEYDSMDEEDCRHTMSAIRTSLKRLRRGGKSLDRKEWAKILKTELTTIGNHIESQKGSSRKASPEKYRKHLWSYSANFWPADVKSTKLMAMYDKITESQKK

Protein translocase subunit SecA (Escherichia coli (strain K12)), sequence (P10408 whole entry): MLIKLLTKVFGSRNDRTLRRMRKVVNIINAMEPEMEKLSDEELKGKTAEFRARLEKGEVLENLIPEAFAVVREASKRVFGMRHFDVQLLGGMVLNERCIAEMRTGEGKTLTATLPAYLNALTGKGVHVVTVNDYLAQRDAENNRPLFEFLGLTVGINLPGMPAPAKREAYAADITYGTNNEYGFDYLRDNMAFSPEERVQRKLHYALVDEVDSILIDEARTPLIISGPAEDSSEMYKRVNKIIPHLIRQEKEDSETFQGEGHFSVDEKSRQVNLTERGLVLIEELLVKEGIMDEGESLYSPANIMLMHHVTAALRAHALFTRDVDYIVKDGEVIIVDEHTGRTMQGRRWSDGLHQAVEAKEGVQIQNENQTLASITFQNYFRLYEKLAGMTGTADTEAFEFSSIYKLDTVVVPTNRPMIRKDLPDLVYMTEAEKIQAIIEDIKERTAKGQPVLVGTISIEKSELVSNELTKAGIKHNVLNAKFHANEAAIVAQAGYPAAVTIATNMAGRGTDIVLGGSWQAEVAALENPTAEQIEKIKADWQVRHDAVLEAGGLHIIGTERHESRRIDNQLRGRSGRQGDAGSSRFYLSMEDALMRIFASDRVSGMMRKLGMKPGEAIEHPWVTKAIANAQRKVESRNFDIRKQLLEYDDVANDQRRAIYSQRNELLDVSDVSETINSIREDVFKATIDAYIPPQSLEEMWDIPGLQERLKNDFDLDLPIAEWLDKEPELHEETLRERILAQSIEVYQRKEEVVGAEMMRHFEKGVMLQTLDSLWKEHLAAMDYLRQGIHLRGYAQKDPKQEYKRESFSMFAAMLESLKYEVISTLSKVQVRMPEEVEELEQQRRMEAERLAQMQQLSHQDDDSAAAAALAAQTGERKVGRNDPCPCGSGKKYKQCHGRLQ

`CNc1cc(N2CCCC2CNCc2ccc(Cl)o2)ncn1` (stereo unspecified): the Percent Effect in assay [1] was -6.85%; in assay [2] it was 13.5%; in assay [3], -2.54%; in assay [4], 43.1%; in the assay on Trypanosoma cruzi, 8.98%; in [5] it was 16.2%. Besides, the Percent Effect in assay [6] is 18.9%; in the assay filed under Homo sapiens, 22%; in assay [7], 15.8%; in [8], 23.2%; in [9], 89.7%.

With `Cc1nc(C)n(CC2CCCN2Cc2cscn2)n1` (stereo unspecified), the Percent Effect in assay [1] is -4.14%; in assay [2], 2.6%; in assay [3], 3.5%; in assay [4] it was 10.9%; in the assay with Trypanosoma cruzi, 2.64%; in assay [5], -0.21%. The Percent Effect in assay [6] was -0.404%; in the assay listed under Homo sapiens, -14.6%; in assay [7], 5.71%; in assay [8], 11.8%; in assay [9], -13.6%.

With `CN(C)C(=O)N1Cc2nnn(C)c2C(COCC2CC2)C1` (stereo unspecified), the Percent Effect in assay [1] was 1.21%; in [2], -21.9%; in [3], -4.36%; in [4], 0.0741%; in the assay on Trypanosoma cruzi, 4.96%; in assay [5], 2%. For the same compound, the Percent Effect in [6] is 6.76%; in the assay listed under Homo sapiens, -7.39%; in assay [7] it was 2.08%; in assay [8], 6.17%; in [9], -1.7%.

For the compound `Cn1cc(C(=O)NC2CCN(C(=O)NCC3CCSCC3)CC2)cn1`, the Percent Effect in assay [1] is -7.28%; in [2] it was 6.33%; in assay [3], 11.5%; in assay [4] it was 2.29%; in the assay with Trypanosoma cruzi, -2.15%; in [5] it was 2.37%. The Percent Effect in [6] was 8.75%; in the assay listed under Homo sapiens, 24.4%; in assay [7] it was 11.5%; in [8] it was 15.2%; in assay [9], 1.7%.

Regarding `CN1CCN(C(=O)c2ccc(=O)n(C)c2)c2ccccc21`, the Percent Effect is -6.34% in assay [1]; 18.9% in assay [2]; -11% in assay [3]; 20.6% in assay [4]; 3.25% in the assay on Trypanosoma cruzi; -0.554% in assay [5]. In addition, the Percent Effect in [6] was 2.51%; in the assay listed under Homo sapiens, 6.73%; in [7], 16.8%; in assay [8] it was 25.6%; in [9] it was -6.38%.

As to `O=S(=O)(C1CC1)N1CCO[C@H]2[C@H](OCC3CCCC3)CC[C@@H]21`, the Percent Effect in assay [1] is -4.67%; in [2], 0%; in [3] it was 1.22%; in [4] it was -1.17%; in the assay with Trypanosoma cruzi, 4.83%; in [5], -45.7%. The Percent Effect is 2.05% in assay [6]; -5.99% in the assay filed under Homo sapiens; 0% in [7]; 5% in assay [8]; -4.13% in assay [9].

`Cc1cnccc1N1CCCN(C(=O)CCCS(N)(=O)=O)CC1`: the Percent Effect in assay [1] is -2.12%; in assay [2], 5.48%; in [3], 6.21%; in assay [4] it was 1.68%; in the assay on Trypanosoma cruzi it was 1.37%; in assay [5], 15.4%. The Percent Effect in assay [6] is 8.87%; in the assay listed under Homo sapiens, -6.07%; in assay [7], 2.15%; in assay [8], 12.5%; in assay [9], 0.551%.

With `O=C(CCN1C(=O)CCC1=O)Nc1cnn(-c2ccccc2Cl)c1`, the Percent Effect was -6.27% in [1]; 10.8% in assay [2]; 6.39% in [3]; 1.29% in assay [4]; -7.52% in the assay on Trypanosoma cruzi; -0.185% in assay [5]. Moreover, the Percent Effect in assay [6] came to 5.92%; in the assay filed under Homo sapiens, 20.3%; in assay [7], 4.95%; in [8], 6.1%; in [9], 4.56%.

For `CCc1ncc2c(n1)CN(Cc1nc(-c3ccsc3)no1)CC2`, the Percent Effect is -3.47% in [1]; -18.4% in assay [2]; -15.2% in assay [3]; -3.23% in assay [4]; -1.77% in the assay on Trypanosoma cruzi; -0.719% in assay [5]. Also, the Percent Effect in assay [6] is 7.02%; in the assay listed under Homo sapiens, -16.8%; in [7] it was 9.36%; in assay [8] it was -1.24%; in assay [9], 8.2%.

For `Cn1ccnc1CN1CCN(Cc2cc(C#N)ccc2F)CC1`, the Percent Effect is -2.4% in [1]; 2.7% in assay [2]; 1.09% in assay [3]; -1.18% in assay [4]; -9.38% in the assay with Trypanosoma cruzi; 6.1% in assay [5]. In addition, the Percent Effect was found to be 10.8% in assay [6]; 20% in the assay filed under Homo sapiens; 5.94% in [7]; 6.1% in [8]; 3.16% in assay [9].

Regarding `COc1ccnc(C(=O)N2CCCC(c3noc(C)n3)C2)c1` (stereo unspecified), the Percent Effect was -0.16% in [1]; -7.59% in assay [2]; 1.48% in [3]; 5.56% in assay [4]; -0.85% in the assay with Trypanosoma cruzi; 0.76% in assay [5]. Moreover, the Percent Effect in assay [6] is 3.03%; in the assay listed under Homo sapiens it was -3.33%; in assay [7], -2.46%; in assay [8], -1.27%; in assay [9], -3.23%.
